The text below walks through data of PubChem BioAssay (NCI).

What all share (assay): NCI-60 one-dose screen, 48 h (100 = growth as untreated, 0 = no growth, -100 = all killed)
Conditions in all cases: 10 µM unless noted

In experiment [1] the test system is RPMI-8226 leukemia.
For experiment [2], the system named is OVCAR-8 ovarian.
For experiment [3], the system named is OVCAR-5 ovarian.
Experiment [4] deals with OVCAR-4 ovarian.
Experiment [5] has as its system IGROV1 ovarian.
Experiment [6] deals with OVCAR-3 ovarian.
For experiment [7], the system named is HS 578T breast.
Experiment [8] relates to NCI/ADR-RES ovarian.
The test system of experiment [9] is BT-549 breast.
Experiment [10] relates to MDA-MB-435 melanoma.
Experiment [11] deals with SW-620 colon.
The subject of experiment [12] is MCF7 breast.
Experiment [13] concerns HCT-116 colon.
In experiment [14] the test system is HCC-2998 colon.
Experiment [15] concerns KM12 colon.
The test system of experiment [16] is SK-OV-3 ovarian.
Experiment [17] deals with T-47D breast.

The panel holds about 83,000 compounds, 20% with a hit somewhere; the sample as a whole holds those more often.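 Plates (96-well) were seeded with cells, treated with compound at one concentration, and incubated for 48 hours before percent growth was determined.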 Unmarked numbers belong to inactive results. Calls of active or inactive are those of the source. Rule for the calls: active = growth percent below 10; inactive = the rest.

With `CCCCCCN(CCCCCC)CC(O)c1cccc2ccc(Cl)cc12` (centres undefined), the growth was 31.2% in experiment [1]; 93.8% in [2]; 69.3% in [3]; 70% in experiment [4]; 40.8% in [5]; 63.2% in [6]. Also, the growth in experiment [7] is 61.2%; in [8], 66.9%; in experiment [9], 99.2%; in experiment [10], 69.9%; in [11], 35.7%; in experiment [12], 56.5%. For the same compound, the values for the growth in experiment [13], in experiment [14] and in experiment [15] were 16.7%, 13.1% and 44.5%, respectively.

On to `CCOc1ccc(S(=O)(=O)c2ccc(C)cc2)c2c1no[n+]2[O-]`, for which the growth in experiment [1] was 67.9%; in experiment [2] it was 90.7%; in experiment [3], 99.1%; in experiment [4], 67.5%; in experiment [16] it was 77.4%; in experiment [6], 85.2%. In addition, the growth in [7] was 78.4%; in experiment [8] it was 71.8%; in [17], 56.4%; in experiment [10], 91.4%; in experiment [11] it was 100%; in experiment [12], 83.1%. The growth in experiment [13] was 80.4%; in [14] it was 100%; in experiment [15], 93.6%.

Consider `O=C(NCc1cccnc1)c1cc(-c2csc3c(=O)cc(N4CCOCC4)oc23)cc2c1OCCO2`, for which the growth in experiment [1] was 9.21% (active); in [3], 31.3%; in [4], 50.3%; in experiment [16] it was 8.37% (active); in [5], 7.23% (active); in experiment [6] it was 34.7%. Also, the growth is 8.92% (active) in experiment [7]; 54.3% in experiment [9]; 32.9% in experiment [10]; 46.9% in experiment [11]; 8.29% (active) in experiment [12]; 45.2% in experiment [13]. Further, the growth in [14] was 41.8%; in experiment [15] it was 48.9%.

In the case of `Clc1ccc2c(NCCCN3CCN(c4nc(N5CCOCC5)nc5ccccc45)CC3)ccnc2c1`, the growth in experiment [1] is -39.5% (active); in experiment [3], 60.6%; in [4], 50.3%; in experiment [16], 108%; in experiment [5] it was 50.4%; in [6] it was -40.8% (active). For the same compound, the growth in experiment [8] was 25.1%; in [9], 59.3%; in experiment [10], -86.5% (active); in experiment [11] it was -20.3% (active); in [12] it was -3.49% (active); in experiment [13] it was -0.752% (active). Further, the growth in experiment [14] is -57.5% (active); in experiment [15], 25%.

As to `C=C(C)[C@@H]1CC[C@]2(CO)CC[C@]3(C)[C@H](CC[C@@H]4[C@@]5(C)C=C(C#N)C(=O)C(C)(C)[C@@H]5CC[C@]43C)[C@@H]12`, the growth was -20.9% (active) in experiment [1]; 22.2% in experiment [2]; 36.3% in [3]; 26.9% in experiment [4]; 37.9% in experiment [16]; 24.1% in [5]. Also, the growth in experiment [7] was 29.3%; in [8] it was 13.1%; in [9], 29.3%; in experiment [10], 17.8%; in experiment [11] it was 5.54% (active); in experiment [12], 1.77% (active). The values for the growth in experiment [13] and in experiment [14] were 10.5% and 8.97% (active), respectively.

As for `C/C(=N\NC(=O)Cn1c(-c2ccc(S(C)(=O)=O)cc2)nc2cc(Cl)ccc21)c1ccc(Cl)cc1`, the growth in [1] was 76.4%; in [3], 91.2%; in experiment [4], 65.9%; in experiment [16] it was 81.3%; in experiment [5], 70.6%; in experiment [6], 79.7%. Moreover, the growth in experiment [7] is 80.7%; in [8], 86.7%; in experiment [9], 92.3%; in [10], 79.1%; in [11], 92.2%; in [12], 62%. In addition, the growth was 80.5% in [13], 103% in experiment [14] and 76.4% in experiment [15].

For `CS(=O)(=O)c1ccc(N/N=C/c2c(-c3ccc(S(C)(=O)=O)cc3)[nH]c3ccc(F)cc23)cc1`, the growth in experiment [1] was -41.7% (active); in [2], 26.1%; in experiment [3], 75.1%; in experiment [16], 54.6%; in experiment [5], 35.4%; in experiment [6], 41.7%. For the same compound, the growth was 5.71% (active) in [7]; 91.5% in experiment [8]; 23.9% in experiment [9]; 40.3% in [10]; 59.7% in experiment [11]; 18.9% in experiment [12]. The growth in experiment [13] is 27.1%; in [14] it was 52.3%; in experiment [15], 29.2%.

Take `CC1=CC(=O)C(C(C)C)=CC1=Nc1cc(Br)c(O)c(Br)c1`: the growth in [1] is -8.71% (active); in [2], 31.1%; in experiment [3], 29.4%; in experiment [4], 37.2%; in experiment [16], 19.6%; in experiment [5], 22.9%. Moreover, the growth in experiment [6] is -9.25% (active); in experiment [17] it was 75.5%; in experiment [9], 26.4%; in [10], -11.7% (active); in [11], 27.3%; in experiment [12] it was 23.2%. Also, the results for the growth in experiment [13], in [14] and in experiment [15] were 1.14% (active), -43.5% (active) and -1.83% (active), respectively.

For the compound `NC(=O)c1c(NC(=O)c2ccccn2)sc2c1CCC(=O)C2`, the growth is 1.88% (active) in experiment [1]; 14.2% in experiment [2]; 21.5% in experiment [3]; 95.6% in experiment [16]; 29.9% in experiment [5]; 7.94% (active) in experiment [6]. In addition, the growth in experiment [7] is 25.1%; in [8], 17.6%; in experiment [17], 5.3% (active); in experiment [9], 5.57% (active); in [10] it was 21.3%; in experiment [11] it was 14.7%. For the same compound, the growth is 39.1% in [12], 9.08% (active) in [13], 81% in experiment [14] and 6.82% (active) in experiment [15].

Take `C=C(CNCCc1ccc(O)cc1)[C@@H]1CC[C@]2(COC3CCCCO3)CC[C@]3(C)[C@H](CC[C@@H]4[C@@]5(C)CCC(NCCO)C(C)(C)[C@@H]5CC[C@]43C)[C@@H]12` (some centres undefined): the growth is -56.8% (active) in [1]; -85.1% (active) in experiment [2]; -93.1% (active) in experiment [3]; -48.9% (active) in experiment [16]; -83.9% (active) in [5]; -94.4% (active) in experiment [6]. The growth in [7] is -51.5% (active); in experiment [8], -79.3% (active); in experiment [9], 41.2%; in experiment [10], -89.8% (active); in experiment [11] it was -76.2% (active); in experiment [12], -84.3% (active). The growth in [13] was -95.3% (active); in experiment [14], -89.5% (active); in experiment [15], -84.9% (active).

Turning to `C#C[C@]1(O)CC[C@H]2[C@@H]3CC=C4c5sc(N=C(N)N)nc5CC[C@]4(C)[C@H]3CC[C@@]21C`, the growth in [1] was -29% (active); in experiment [2], 10.1%; in [3], 28%; in [4], 29%; in experiment [16], -57.2% (active); in [5], 14.4%. Besides, the growth is -39.2% (active) in experiment [7]; 29.8% in experiment [8]; 1.23% (active) in [17]; -55.9% (active) in [10]; -47.1% (active) in [11]; 0.374% (active) in experiment [12]. In addition, the growth in experiment [14] was -15.9% (active); in [15], -28.6% (active).

Turning to `Cc1cc(N(CCCNc2ccnc3cc(Cl)ccc23)Cc2ccccn2)nc(N2CCOCC2)n1`, the growth was 85.2% in [1]; 81.7% in experiment [2]; 95.8% in experiment [3]; 82.3% in [4]; 88.5% in experiment [16]; 82.2% in [5]. Moreover, the growth in experiment [7] is 80.9%; in experiment [8], 88.6%; in experiment [9], 90.5%; in [10], 111%; in experiment [11], 83.5%; in [12] it was 87%. Also, the growth in experiment [13] was 57.9%; in experiment [14], 105%; in experiment [15] it was 103%.

Regarding `COc1ccc(/C=N/NC(=O)Cn2c(-c3ccc(S(C)(=O)=O)cc3)nc3cc(Cl)ccc32)cc1`, the growth in experiment [1] is 9.21% (active); in experiment [3], 36.8%; in experiment [4], 55.5%; in experiment [16] it was 12.6%; in experiment [5], 33.3%; in [6], -1.53% (active). Besides, the growth in experiment [7] is 36.8%; in experiment [8], 5.86% (active); in [9] it was 43.1%; in experiment [10], -17.8% (active); in experiment [11] it was 30.5%; in experiment [12] it was 17.2%. In addition, the growth was 11.8% in [13], 19.4% in experiment [14] and 13.3% in [15].

Turning to `CN(C)CCCCNc1ccc(NCCCCN(C)C)c2c1C(=O)c1c(O)ccc(O)c1C2=O`, the growth was 53.6% in [1]; -73.1% (active) in experiment [2]; -86% (active) in experiment [3]; 85.6% in [16]; -84.5% (active) in experiment [5]; 100% in experiment [6]. In addition, the growth in [7] is 92%; in experiment [8], -68.8% (active); in [17] it was 97.1%; in [9], 92%; in [10] it was 92.7%; in experiment [11], -72.6% (active). Further, the growth in experiment [12] is -81.6% (active); in [13], -66.7% (active); in experiment [14] it was -86% (active); in experiment [15], -89.3% (active).

Consider `Cc1nc(-c2ccccc2)cc2c(O)c(C(=O)N/N=C/c3ccc(N(C)C)cc3)[nH]c(=O)c12`, for which the growth in experiment [1] was -11.6% (active); in [2] it was 67.3%; in [3], 85.4%; in experiment [4] it was 26.6%; in [16] it was 105%; in experiment [5] it was 49.8%. In addition, the growth in experiment [7] is 73.2%; in experiment [8], 66.9%; in experiment [17], 76.5%; in [9], 103%; in experiment [10], 86.8%; in [11], 75%. Further, the growth in experiment [12] was 64.1%; in [13] it was 57.6%; in experiment [14] it was 95.2%; in experiment [15], 82.3%.

As for `Nc1ccc(S(=O)(=O)Nc2ccsc2-c2nc(-c3ccccc3)no2)cc1`, the growth in experiment [1] is 65.8%; in experiment [3], 87.5%; in experiment [4], 81.9%; in [16], 62.3%; in experiment [5], 64.7%; in experiment [6], 36.8%. In addition, the growth in [7] is 56.4%; in [8] it was 54.6%; in experiment [9] it was 59%; in experiment [10], 3.96% (active); in experiment [11], 29.8%; in experiment [12] it was 55.9%. Besides, the growth in experiment [13] was 38.4%; in experiment [14], 79.4%; in experiment [15], 33.6%.
